Granule exo inh: blocks lytic granule exocytosis; TALL-104 LAMP-1 surface exposure, flow cytometry; cells stimulated with thapsigargin and PMA; inhibition, % at 10 µM; 0.66% of 360,000 active;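 active = inhibition above about 55%, limit read from the data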
PP1 inh: counter-screen for PP5 inhibitors: inhibitors of human PP1-alpha | AID 2235 | P62136 | 0.9% of 320,000 active | inhibition, % at 6.7 µM | purified PP1alpha, OMFP fluorescence;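 active = inhibition above the mean inhibition of all tested compounds plus 3 SD, computed separately for each screening campaign, cut at about 15% in these data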
NadD block: inhibitors of Staphylococcus aureus NadD. purified NadD enzyme, colorimetric absorbance read-out. inhibition, % at 20 µM. 0.78% of 360,000 active. AID 602399; in the data active = inhibition above about 26%
Beta2AR agonist: agonists of human beta-2 adrenergic receptor inducing internalization; 0.43% of 340,000 active; Am2.2-beta2AR cells, FAP receptor internalization, flow cytometry; P07550; response, % (no concentration beside the values);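 active = response above a set limit, near 3 SD of response in nonfluorescent compounds, cut at about 42% in these data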
Target sequence (P07550 whole entry, looked up): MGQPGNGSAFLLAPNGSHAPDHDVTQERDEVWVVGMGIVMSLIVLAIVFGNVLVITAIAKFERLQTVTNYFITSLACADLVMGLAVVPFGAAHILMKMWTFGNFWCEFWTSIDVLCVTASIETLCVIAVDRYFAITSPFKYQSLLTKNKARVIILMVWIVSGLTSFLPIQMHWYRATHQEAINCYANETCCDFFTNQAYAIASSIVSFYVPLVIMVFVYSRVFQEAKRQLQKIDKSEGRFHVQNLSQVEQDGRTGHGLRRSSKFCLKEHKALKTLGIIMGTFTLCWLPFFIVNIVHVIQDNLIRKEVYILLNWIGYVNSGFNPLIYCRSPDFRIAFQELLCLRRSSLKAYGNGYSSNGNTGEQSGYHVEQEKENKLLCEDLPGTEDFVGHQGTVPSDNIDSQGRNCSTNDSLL
GRK2 inh: inhibitors of human GRK2 displacing RNA aptamer. 0.59% of 330,000 active. AID 488847. bead flow cytometry, FAM-aptamer displacement from GRK2. inhibition of aptamer binding, % at 10 µM;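 active = inhibition of aptamer binding above 40%, roughly 3 SD of noise, on plates passing a quality check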;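 note: median bead fluorescence of bound FAM aptamer so fluorescent compounds give negative values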
GRK2 CP1: confirmation of human GRK2 inhibitors displacing RNA aptamer | bead-bound GRK2, FAM-aptamer displacement, flow cytometry | aptamer displacement, % at 10 µM | shares compounds with GRK2 inh | 4% of 2,000 active;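 active = aptamer displacement above 40%, near three times the noise of non-fluorescent compounds, on plates passing quality checks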;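 note: negative values mostly reflect intrinsic compound fluorescence rather than true enhancement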
Aptamer quench SP: aptamer fluorescence quenching in GRK2 counter-screen; shares compounds with GRK2 inh; Carboxyfluorescein RNA aptamer on beads, flow cytometry quenching; stronger effect = lower value; fluorescence response (% of DMSO), % at 10 µM; 2,000 tested, under 10 active; AID 504580;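 active = compounds that quench the bead-bound fluorescent RNA probe, cutting fluorescence to under half of the solvent control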;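 note: counterscreen run without GRK2 so only probe quenching by compound is measured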
GRK2 CP2: human GRK2 inhibition confirmation, cherry pick 2; shares compounds with GRK2 inh; bead-bound GRK2, FAM-aptamer displacement, flow cytometry; inhibition of aptamer binding, % at 10 µM; 360 tested, under 10 active;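 active = inhibition of aptamer binding above 40%, about triple the noise seen with nonglowing compounds, on plates passing quality control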;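 note: negative values mostly come from compounds that fluoresce themselves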
FAM quench CP2: aptamer fluorescence quenching in GRK2 counter-screen. carboxyfluorescein RNA aptamer beads, flow cytometry quenching; stronger effect = lower value. 360 tested, under 10 active. AID 588494. fluorescence response vs DMSO, % at 10 µM. shares compounds with GRK2 inh;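 active = response vs DMSO under 50%, meaning signal dropped by over half, treated as fluorescence quencher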;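 note: labelled aptamer on streptavidin beads without GRK2 as a quench counter-screen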
A number is an active result. Only some compounds are listed: those with a hit (about 2.9% of all), similar ones and a draw of the others.

For CN(C)NC(=S)NC1CC2CCC1C2 (configuration not stated) the results were Granule exo inh inactive, PP1 inh inactive, NadD block inactive, Beta2AR agonist inactive and GRK2 inh inactive.
Cc1cccc2c(C(=O)n3cccn3)cc(-c3ccccc3Cl)nc12 was read as Granule exo inh inactive, PP1 inh inactive, NadD block inactive, Beta2AR agonist inactive, GRK2 inh inactive, GRK2 CP1 inactive and Aptamer quench SP inactive.
Screening CCCCNc1nc(-c2ccccc2)c(C(=O)OCC)cc1C#N returned Granule exo inh inactive, PP1 inh inactive, NadD block inactive, Beta2AR agonist inactive and GRK2 inh inactive.
For N=c1oc2cc(O)ccc2cc1C(=O)Nc1nc2ccccc2s1 the results were Granule exo inh inactive, PP1 inh inactive, NadD block inactive, Beta2AR agonist inactive, GRK2 inh inactive, GRK2 CP1 inactive and Aptamer quench SP inactive.
`O=C(NC(=S)Nn1cnc2c(cnn2-c2ccccc2)c1=O)c1ccc(Cl)cc1` gave Granule exo inh inactive, PP1 inh inactive, NadD block inactive, Beta2AR agonist inactive and GRK2 inh inactive.
Screening Nc1nnnn1/N=C/c1ccccc1OCc1ccc(Cl)cc1 returned Granule exo inh inactive, PP1 inh inactive, NadD block inactive, Beta2AR agonist inactive, GRK2 inh 74.0, GRK2 CP1 inactive and Aptamer quench SP inactive.
`Cn1c(=O)[nH]c(=O)c2c1nc(SCCN1CCOCC1)n2Cc1ccccc1` gave Granule exo inh inactive, PP1 inh inactive, NadD block inactive, Beta2AR agonist inactive, GRK2 inh 89, GRK2 CP1 inactive and Aptamer quench SP inactive.
For CCCCN(C)C(=O)c1cc2c(Cl)nc3ccccc3c2s1 the results were Granule exo inh inactive, PP1 inh inactive, NadD block inactive, Beta2AR agonist inactive, GRK2 inh 49.0, GRK2 CP1 inactive and Aptamer quench SP inactive.
Screening CCCCNC(=O)CNC(=O)c1nn(-c2ccc(OC)c(Cl)c2)c(=O)c2ccccc12 returned Granule exo inh inactive, PP1 inh inactive, NadD block inactive, Beta2AR agonist inactive, GRK2 inh inactive, GRK2 CP1 inactive and Aptamer quench SP inactive.
Screening COCCN1C(=O)N[C@@H](c2cccc(F)c2)C(C(=O)OC)=C1C returned Granule exo inh inactive, PP1 inh inactive, NadD block inactive, Beta2AR agonist inactive, GRK2 inh 91, GRK2 CP1 inactive and Aptamer quench SP inactive.
COc1ccc(-c2cc(C(=O)NN)n(-c3ccccc3)n2)cc1 was read as Granule exo inh inactive, PP1 inh inactive, NadD block inactive, Beta2AR agonist inactive and GRK2 inh inactive.
Screening CCOC(CNC(=O)CN1C(=O)COc2ccc(S(=O)(=O)N3CCCC3)cc21)OCC returned Granule exo inh inactive, PP1 inh inactive, NadD block inactive, Beta2AR agonist inactive and GRK2 inh inactive.
For O=C(/C=C/c1cccc(Cl)c1)NCCCN1CCOCC1 the results were Granule exo inh inactive, PP1 inh inactive, NadD block inactive, Beta2AR agonist inactive and GRK2 inh inactive.
`O=[N+]([O-])c1ccc(-c2c(-c3ccccc3)ncc3ccc(F)cc23)cc1` gave Granule exo inh inactive, PP1 inh inactive, NadD block inactive, Beta2AR agonist inactive, GRK2 inh 100, GRK2 CP1 inactive and Aptamer quench SP inactive.
For O=C1C2C3CCC(O3)C2C(=O)N1c1nccs1 (configuration not stated) the results were Granule exo inh inactive, NadD block inactive and Beta2AR agonist inactive.
`C/C=C(/C)C(=O)Nc1cccc(C2=NOC3(C2)C[C@H](C(N)=O)N(C(=O)c2ccc(Cl)cc2)C3)c1` (some centres not stated) gave Granule exo inh inactive, PP1 inh inactive, NadD block inactive, Beta2AR agonist inactive and GRK2 inh inactive.
CCCC(=O)N=C1SC2CS(=O)(=O)CC2N1c1ccc(C(C)=O)cc1 (configuration not stated) was read as Granule exo inh inactive, PP1 inh inactive, NadD block inactive, Beta2AR agonist inactive and GRK2 inh inactive.
`CC(=O)Nc1ccc(S(=O)(=O)N2CCCN(c3nc(C)cc(C)c3C#N)CC2)cc1` gave Granule exo inh inactive, PP1 inh inactive, NadD block inactive, Beta2AR agonist inactive and GRK2 inh inactive.
Screening O=C1C=C(NCc2ccco2)CC(c2ccc(Cl)cc2)C1 (configuration not stated) returned Granule exo inh inactive, PP1 inh inactive, NadD block inactive, Beta2AR agonist inactive, GRK2 inh 86.0, GRK2 CP1 inactive and Aptamer quench SP inactive.
`O=C(NC1CCCC1)C(c1ccsc1)N(Cc1ccccc1)C(=O)Cc1cccs1` (configuration not stated) gave Granule exo inh inactive, PP1 inh inactive, NadD block inactive, Beta2AR agonist inactive, GRK2 inh inactive, GRK2 CP1 inactive and Aptamer quench SP inactive.
COc1ccc(-c2nnc(SCC(=O)Nc3sc4c(c3C#N)CCC4)n2CC2CCCO2)cc1 (configuration not stated) was read as Granule exo inh inactive, NadD block inactive and Beta2AR agonist inactive.
`Cc1ccc2nc(N3CCN(c4ccccc4F)CC3)c(C=O)c(=O)n2c1` gave Granule exo inh inactive, PP1 inh inactive, NadD block inactive, Beta2AR agonist inactive, GRK2 inh 64.0, GRK2 CP1 inactive and Aptamer quench SP inactive.
Screening CCN(CC)C(=O)c1ccccc1NS(=O)(=O)c1ccc(OC)c(C(=O)N2CCOCC2)c1 returned Granule exo inh inactive, PP1 inh inactive, NadD block inactive, Beta2AR agonist inactive, GRK2 inh 61.0, GRK2 CP1 inactive and Aptamer quench SP inactive.
Screening CCCN(C(=O)CCSc1ccc(F)cc1)c1c(N)n(Cc2ccccc2)c(=O)[nH]c1=O returned Granule exo inh inactive, PP1 inh inactive, NadD block inactive, Beta2AR agonist inactive and GRK2 inh inactive.
`O=C(NCc1ccccc1)Nc1cccn(Cc2ccccc2)c1=O` gave Granule exo inh inactive, PP1 inh inactive, NadD block inactive, Beta2AR agonist inactive, GRK2 inh 57.0, GRK2 CP2 inactive and FAM quench CP2 inactive.
Screening CN(CC(=O)Nc1ccc(N2CCOCC2)cc1)CC(=O)Nc1ccccc1C#N returned Granule exo inh inactive, PP1 inh inactive, NadD block inactive, Beta2AR agonist inactive, GRK2 inh inactive, GRK2 CP1 inactive and Aptamer quench SP inactive.
For COc1ccc(-c2cc(C(F)F)n3ncc(C(=O)N4CCc5ccccc54)c3n2)cc1 the results were Granule exo inh inactive, PP1 inh inactive, NadD block inactive, Beta2AR agonist inactive and GRK2 inh inactive.

Screens from PubChem BioAssay.
